From PubChem BioAssay
Hits are enriched below; roughly 11% of the tested compounds scored in any of these assays.
AmpC detergent: AmpC beta-lactamase inhibition with detergent present; Potency, µM (doses to about 114 µM), without a hit: at the top dose activity change, negative = inhibition, hits mostly inhibitors; P00811; AmpC hydrolysis of nitrocefin, absorbance 480 nm, 0.01% Triton; AID 485294; actives 0.041% (n = 370,000);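 also: potency is read from the fitted curve at half-maximal effect; 0% = no-compound wells and -100% = no-enzyme wells; nearly all actives have a fitted effect of over 25% in size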
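AmpC (5.3 nM in the dispensed reagent) in 20 mM phosphate pH 7.0 with 0.01% (detergent screen) or 0.0001% Triton X-100 was preincubated with compounds for 15 min at room temperature. Nitrocefin was then added from an 800 uM solution, and hydrolysis was followed at 480 nm.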
Pf growth 96h: P. falciparum growth inhibition at 96 hour, primary screen for plastid delayed-death inhibitors; P. falciparum luciferase reporter growth, 96 h; Potency, µM (titrated, usually from 28.7 µM), without a hit: at the highest dose activity change, negative = inhibition, usual class: inhibitors; actives 6.9% (n = 320,000); AID 504834; also: potency is read from the fitted curve at half-maximal effect; % is scaled to controls: 0 for no effect and ±100 for the full control effect
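96 h incubation, 37 C, 5% CO2, of luciferase-reporter P. falciparum-infected RBCs (2% hematocrit, 0.05% parasitemia final) with test compounds; endpoint luminescence.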
Pf growth 48h: inhibits P. falciparum growth in the first generation, 48 h. actives 5.9% (n = 310,000). Potency, µM (top dose mostly 28.7 µM), without a hit: at the highest dose activity change, negative = inhibition, actives largely listed as inhibitors. AID 504832. P. falciparum luciferase growth in erythrocytes, 48 h; also: potency is read from the fitted curve at half-maximal effect; % is scaled to controls: 0 for no effect and ±100 for the full control effect
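Luciferase-expressing P. falciparum in infected erythrocytes (2% hematocrit, 0.1% parasitemia final) in RPMI 1640/0.5% Albumax were exposed to compound for 48 hours at 37 C, 5% CO2; growth read as luminescence.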
AmpC inh no detg: inhibitors of E. coli AmpC beta-lactamase without detergent; P00811; AmpC nitrocefin hydrolysis, absorbance 480 nm, 0.0001% Triton; Potency, µM (titrated, usually from 57.1 µM), for the others: at the highest dose activity change, negative = inhibition, actives largely listed as inhibitors; actives 0.52% (n = 330,000); AID 485341;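 also: potency is read from the fitted curve at half-maximal effect; plate controls were no compound for no effect and no enzyme for full effect; nearly all actives have a fitted effect of over 20% in size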
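20 mM phosphate pH 7.0 + 0.01% (detergent screen) or 0.0001% Triton X-100; 5.3 nM AmpC reagent; cpd preinc 15 min RT; nitrocefin (800 uM stock) to start; A480 q20 s × 4 min; Activity was normalised to no-enzyme and no-compound control wells.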
AMA1-RON2 inh: disrupts binding of P. falciparum AMA1 to RON2; AlphaScreen AMA1-biotinylated RON2 peptide binding; Potency, µM (series often up to 58.2 µM), inactives show at the highest dose activity change, negative = inhibition, usual class: inhibitors; actives 0.2% (n = 360,000); AID 720542;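 also: potency is read from the fitted curve at half-maximal effect; 0% = vehicle wells and -100% = peptide control; nearly all actives have a fitted effect of over 45% in size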
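AMA1 (3D7) with his tag at 25 nM final met compounds first, then biotinylated RON2 peptide at 25 nM; detection used donor plus acceptor beads, 10 µg/mL apiece, read by AlphaScreen after 30 min at room temperature.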
HCV inhibitor: HCV inhibition. Huh7.5.1 HCVcc-Cre infection, luciferase reporter, 44 h. Potency, µM (titrated, usually from 41.8 µM), for inactives: top-dose activity change, negative = inhibition, usual class: inhibitors. actives 3.4% (n = 340,000). AID 651820; also: potency is read from the fitted curve at half-maximal effect; % is scaled to controls: 0 for no effect and ±100 for the full control effect
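Infectious HCV cell culture screen: compound-treated cells (1,000/well, pre-plated 4 h) are infected with HCVcc-Cre at roughly 0.5 moi and grown 44 h. Infection is quantified by luciferase signal after 15 min substrate incubation at room temperature.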
CLK4 ADP-Glo: CLK4 (human) kinase inhibition, ADP-Glo confirmation | recombinant Clk4, RS peptide, ADP-Glo luminescence | actives 80% (n = 65) | AID 1969 | Potency, µM (titrated, usually from 80 µM), inactives show at the top dose activity, negative = inhibition, hits mostly inhibitors | shares compounds with Pf growth 48h
Target sequence (Q9HAZ1 whole entry, looked up): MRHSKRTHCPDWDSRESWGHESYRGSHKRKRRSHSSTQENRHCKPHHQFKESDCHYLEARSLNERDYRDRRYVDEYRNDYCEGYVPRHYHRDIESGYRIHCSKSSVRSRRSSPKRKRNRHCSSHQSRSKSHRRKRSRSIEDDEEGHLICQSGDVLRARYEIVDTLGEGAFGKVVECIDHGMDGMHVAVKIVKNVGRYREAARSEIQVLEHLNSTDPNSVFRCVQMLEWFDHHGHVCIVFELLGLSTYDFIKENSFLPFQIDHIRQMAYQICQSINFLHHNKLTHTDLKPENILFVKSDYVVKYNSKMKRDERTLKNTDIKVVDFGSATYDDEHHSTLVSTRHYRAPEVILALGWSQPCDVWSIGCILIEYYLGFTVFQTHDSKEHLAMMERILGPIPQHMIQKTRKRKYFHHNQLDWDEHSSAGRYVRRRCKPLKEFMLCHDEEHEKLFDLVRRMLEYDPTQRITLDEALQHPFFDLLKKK
CLK4 cf ADP-FP: confirmation of human CDC-like kinase 4 (CLK4) inhibitors | shares compounds with Pf growth 48h | recombinant Clk4, ADP Transcreener FP, RS peptide | Potency, µM (highest dose often 80 µM), without a hit: top-dose activity, negative = inhibition, actives largely listed as inhibitors | actives 70% (n = 65)
* = called active by the depositor; ? = inconclusive; nt = no result given; ! = not confirmed by another sample. Calls follow the shape of the dose curve; as a rule, active = well fitted curve in the direction sought with a large enough effect; inconclusive = small, poorly fitted or top-dose-only effect, or another doubt; inactive = no such curve, though single readings can be large; an effect the other way counts as inactive or inconclusive.

SMILES | AmpC detergent | Pf growth 96h | Pf growth 48h | AmpC inh no detg | AMA1-RON2 inh | HCV inhibitor | CLK4 ADP-Glo | CLK4 cf ADP-FP
c1cncc(CNc2ncnc3ccc(-c4ccoc4)cc23)c1 | 0% | ? | ? | -19% | nt | nt | 0.56µM* | 1µM*
Fc1cccc(CNc2ncnc3ccc(-c4cccc(Cl)c4)cc23)c1 | ? | 2.9µM* | 6.6µM* | -25% | nt | nt | 7.1µM* | 13µM*
C=CCOc1ccccc1CNc1ccc2c(c1)OCCO2 | -5% | -48% | 64% | -6% | -25% | ? | nt | nt
COc1ccccc1CNC(=O)c1nnn(CC(=O)Nc2c(C)cccc2C)c1N | -5% | nt | nt | nt | nt | nt | nt | nt
Fc1cccc(CNc2ncnc3ccc(-c4ccoc4)cc23)c1 | ? | ? | ? | -40% | nt | nt | 3.5µM* | 3.5µM*
COc1cccc(-c2ccc3ncnc(NCc4cc(C)cs4)c3c2)c1 | -1% | 4.1µM* | 6.6µM* | -16% | nt | nt | 0.89µM* | 1.3µM*
COc1cccc(-c2ccc3ncnc(N(C)Cc4ccco4)c3c2)c1 | ? | 15µM* | ? | 29% | nt | nt | 0.35µM* | 0.45µM*
COc1cc2c3c(c1OC)Oc1ccc(cc1)C[C@H]1c4c(cc(OC)c(OC)c4Oc4ccc(cc4)C[C@@H]3N(C)CC2)CCN1C | nt | nt | nt | -9% | -29% | ? | nt | nt
Cc1cccc(CNc2ncnc3ccc(-c4ccc5c(ccn5C)c4)cc23)c1 | -14% | 1.9µM* | 3.3µM* | -34% | nt | nt | ? | ?
Cc1cccc(-c2ccc3ncnc(NCc4cccnc4)c3c2)c1 | -12% | ? | 9.3µM* | -36% | nt | nt | 6.3µM* | 10µM*
CCN(c1ccc(C)cc1C)S(=O)(=O)c1nnc(NC(=O)c2ccc(F)cc2)s1 | 12% | nt | nt | nt | nt | nt | nt | nt
CCOc1ccc(-c2cc(NC(=O)c3ccccc3)c(C(=O)OC)s2)cc1 | 24% | nt | nt | nt | nt | nt | nt | nt
Cc1ccc(S(=O)Cc2ccc(C(=O)NC3CCCCCC3)o2)cc1 (stereo not drawn) | 7% | nt | nt | nt | nt | nt | nt | nt
Cc1csc(CNc2ncnc3ccc(-c4ccoc4)cc23)c1 | 1% | ? | 13µM*! | ? | nt | nt | 0.56µM* | 0.56µM*
COc1ccc(-c2noc(Cn3c(=O)c4ccccc4n(CC(=O)Nc4cccc(C(F)(F)F)c4)c3=O)n2)cc1 | 21% | nt | nt | nt | nt | nt | nt | nt
Cc1csc(CNc2ncnc3ccc(-c4cccnc4)cc23)c1 | -4% | 10µM* | ? | -17% | nt | nt | 4.5µM* | 11µM*
Clc1cccc(-c2ccc3ncnc(NCc4ccc5c(c4)OCO5)c3c2)c1 | ? | 1.5µM* | 6.6µM* | -22% | nt | nt | ? | ?
Cc1cccc(CNc2ncnc3ccc(-c4cccnc4)cc23)c1 | ? | 6.6µM* | 12µM* | -30% | nt | nt | 2.8µM* | 5µM*
O=C(O)c1cc(=O)c2c3nc4ccccc4oc-3cc(=O)c2[nH]1 | nt | 7% | ? | nt | nt | nt | nt | nt
c1cncc(CNc2ncnc3ccc(-c4ccc5c(c4)OCO5)cc23)c1 | -4% | 8% | ? | 1% | nt | nt | 0.13µM* | 0.089µM*
COc1cccc(-c2ccc3ncnc(NCc4ccc5c(c4)OCO5)c3c2)c1 | -18% | 7.4µM* | 9.3µM* | -19% | nt | nt | 1.3µM* | 2.2µM*
Cc1cccc(CNc2ncnc3ccc(-c4ccc5c(c4)OCCO5)cc23)c1 | -13% | 3.3µM* | 4.7µM* | -25% | nt | nt | 0.56µM* | 0.71µM*
Cc1ccc(C)c(OCCn2c(CCNC(=O)C3CCCCC3)nc3ccccc32)c1 | 1% | nt | nt | nt | nt | nt | nt | nt
c1nc(NCc2ccc3c(c2)OCO3)c2cc(-c3ccc4c(c3)OCCO4)ccc2n1 | -13% | ? | 13µM* | -20% | nt | nt | 1.8µM* | 2.2µM*
